Screening results (PubChem BioAssay)
BAZ2B inh: qHTS Assay for Inhibitors of BAZ2B; AlphaScreen BAZ2B-H3K14Ac peptide displacement; 4.4% of 360,000 active; Bromodomain adjacent to zinc finger domain protein 2B (Homo sapiens), Q9UIF8; AID 504333, 2011; Potency, µM (top dose mostly 114 µM), usual class: inhibitors; also: nearly all actives have a fitted effect of over 60% in size
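AlphaScreen luminescence quantifies BAZ2B engagement of H3K14Ac peptide; the protein and biotinylated peptide are both at 50 nM final, buffer PBS pH 7.4 with 0.01% Tween-20, all steps at room temperature.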
HP1b binding inh: HTS for Inhibitors of HP1-beta Chromodomain Interactions with Methylated Histone Tails. AlphaScreen HP1-beta / biotin-H3K9me3 peptide binding. 0.56% of 390,000 active. Potency, µM (highest dose often 114 µM), usual class: inhibitors; also: nearly all actives have a fitted effect of over 70% in size
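Compound inhibition of the preformed complex between 50 nM HP1-beta and 50 nM biotinylated H3K9me3 peptide was read by AlphaScreen. Buffer was PBS pH 7.4 with 0.01% Tween-20. Incubations ran 30 min at room temperature, with 10 ug/mL donor/acceptor beads.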
G9a inh: qHTS Assay for Inhibitors of Histone Lysine Methyltransferase G9a; Histone-lysine N-methyltransferase EHMT2 (Homo sapiens), Q96KQ7; G9a H3K9 monomethylation, AlphaScreen, 2 h; Potency, µM (top dose mostly 102 µM), usual class: inhibitors; 8.8% of 350,000 active; AID 504332, 2011; also: nearly all actives have a fitted effect of over 75% in size
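G9a (20 nM) preincubated 15 min RT with compounds, then 500 nM biotinylated H3K9 peptide and 20 uM SAM added; 2 h RT reaction. Monomethyl-H3K9 product detected by AlphaScreen with anti-H3K9me1 antibody, streptavidin donor and anti-rabbit IgG acceptor beads.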
Sfp inh: qHTS Assay for Inhibitors of Bacillus subtilis Sfp phosphopantetheinyl transferase (PPTase); 3.5% of 310,000 active; Biochemical Sfp PPTase activity, qHTS; 4'-phosphopantetheinyl transferase ffp (Bacillus subtilis), Q9F4F7; Potency, µM, usual class: inhibitors; AID 1490, 2009;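 also: the enzyme is Sfp with the accession as filed and its product quenches rhodamine fluorescence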
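With Hepes-Na pH 7.6 buffer containing 10 mM MgCl2, Sfp (15 nM) modified BHQ-2-YbbR (12.5 uM) using rhodamine-CoA (5 uM). Two reads 30 minutes apart at 525/598 nm yielded each well's rate.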
JMJD2A Tudor: qHTS Assay for Inhibitors of JMJD2A-Tudor Domain | Potency, µM (titrated, usually from 114 µM), actives largely listed as inhibitors | Lysine-specific demethylase 4A (Homo sapiens), O75164 | AlphaScreen JMJD2A-Tudor / H3K4me3 peptide binding | 4.4% of 390,000 active | AID 504339, 2011; also: nearly all actives have a fitted effect of over 50% in size
Target sequence (O75164 whole entry, looked up, the tested form may be a part): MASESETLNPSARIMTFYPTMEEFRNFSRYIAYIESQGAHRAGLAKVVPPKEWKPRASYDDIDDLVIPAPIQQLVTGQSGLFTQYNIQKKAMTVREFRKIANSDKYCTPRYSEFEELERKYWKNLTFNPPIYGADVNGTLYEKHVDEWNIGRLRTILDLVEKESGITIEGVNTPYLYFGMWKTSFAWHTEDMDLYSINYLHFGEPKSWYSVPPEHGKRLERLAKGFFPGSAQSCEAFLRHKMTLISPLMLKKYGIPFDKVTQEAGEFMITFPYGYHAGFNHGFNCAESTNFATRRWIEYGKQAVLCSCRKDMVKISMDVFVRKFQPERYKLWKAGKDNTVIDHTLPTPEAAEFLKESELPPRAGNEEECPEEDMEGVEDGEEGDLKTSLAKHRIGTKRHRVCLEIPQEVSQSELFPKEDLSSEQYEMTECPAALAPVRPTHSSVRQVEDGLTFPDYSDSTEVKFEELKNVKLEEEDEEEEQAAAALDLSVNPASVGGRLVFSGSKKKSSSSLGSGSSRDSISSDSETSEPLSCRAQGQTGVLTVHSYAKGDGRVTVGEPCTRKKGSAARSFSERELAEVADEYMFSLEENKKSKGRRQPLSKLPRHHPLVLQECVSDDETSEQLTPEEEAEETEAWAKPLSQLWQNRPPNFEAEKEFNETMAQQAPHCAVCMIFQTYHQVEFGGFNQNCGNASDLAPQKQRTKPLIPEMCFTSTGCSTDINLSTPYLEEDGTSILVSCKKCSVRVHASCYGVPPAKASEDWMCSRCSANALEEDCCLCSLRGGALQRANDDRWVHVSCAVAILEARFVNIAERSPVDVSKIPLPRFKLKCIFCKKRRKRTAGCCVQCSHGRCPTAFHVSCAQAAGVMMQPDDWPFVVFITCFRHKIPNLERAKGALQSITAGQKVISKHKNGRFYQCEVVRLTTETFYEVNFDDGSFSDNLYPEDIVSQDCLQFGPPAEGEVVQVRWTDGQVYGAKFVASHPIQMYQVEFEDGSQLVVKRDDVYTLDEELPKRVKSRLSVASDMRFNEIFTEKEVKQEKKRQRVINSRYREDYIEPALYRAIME
Large screens that a line does not name were inactive. Sampled rows, rich in hits. Any-hit rate of the full collection: about 12%. Calls follow the shape of the dose curve; as a rule, active = well fitted curve in the direction sought with a large enough effect; inconclusive = small, poorly fitted or top-dose-only effect, or another doubt; inactive = no such curve, though single readings can be large; an effect the other way counts as inactive or inconclusive.

CCc1ccc(NC(=O)c2nnn(Cc3cccc(C(F)(F)F)c3)c2N)cc1	none (no result: Sfp inh)
CCCCc1ccc(NS(=O)(=O)c2cc3c4c(c2)CC(=O)N4CCC3)cc1	none (no result: Sfp inh)
COc1ccc(C(C[N+](=O)[O-])c2c(-c3ccccc3)cc3ccccn23)cc1 (configuration not stated)	HP1b binding inh inconclusive, G9a inh inconclusive, JMJD2A Tudor inconclusive
CN(C)c1ccc(NC(=O)CSc2nnc(-c3ccco3)c(-c3ccco3)n2)cc1	BAZ2B inh 25µM, HP1b binding inh inconclusive, G9a inh 25µM, Sfp inh inconclusive, JMJD2A Tudor inconclusive
C/C(=N\NC(=O)c1ccc(Cl)cc1)c1cccnc1	none
CC(=C/C(=O)O)/C=C/c1ccc([N+](=O)[O-])cc1	BAZ2B inh inconclusive, G9a inh 56µM
Cc1ccc(C(=O)OCC(=O)N2CCC(c3ccccc3)=N2)cc1	none (no result: BAZ2B inh, G9a inh, Sfp inh)
COc1ccccc1CNc1ncncc1-c1ccccc1OC	none (no result: BAZ2B inh, HP1b binding inh, JMJD2A Tudor)
Cc1cc(C(=O)N/N=C/c2ccc(-c3ccc([N+](=O)[O-])cc3Cl)o2)n[nH]1	BAZ2B inh 79.4µM, G9a inh 50.1µM, JMJD2A Tudor inconclusive
O=C(Nc1ccc[n+](CC(=O)c2cccc3ccccc23)c1)c1ccccc1	G9a inh 39.8µM, Sfp inh 56.2µM
S=C(NNc1ccc2ccccc2c1)NC1CCCCC1	BAZ2B inh 8.91µM, HP1b binding inh 28.2µM, G9a inh 11.2µM, JMJD2A Tudor 3.98µM
CCOC(=O)CNC(=O)O[C@@H]1C(=O)c2cc(Br)ccc2O[C@H]1c1ccc2c(c1)OCO2	none (no result: BAZ2B inh, HP1b binding inh, G9a inh, JMJD2A Tudor)
COc1ccc(S(=O)(=O)NCC2CCC(C(=O)O)CC2)cc1 (configuration not stated)	none
COc1ccc(CCNC(=O)c2ccc(Cl)c(S(=O)(=O)N3CCCC3)c2)cc1	none (no result: Sfp inh)
Cc1cc(=S)cc(C)n1CCCn1ccnc1	G9a inh 25µM (no result: BAZ2B inh)
COc1ccc(N2Cc3ccccc3C2=O)cc1	none
COc1ccc(C(=O)OCC(=O)c2cc(OC)ccc2OC)c(OC)c1	none
O=C(O)c1ccccc1NS(=O)(=O)c1cccc(-n2sc3ccccc3c2=O)c1	BAZ2B inh 4µM, G9a inh 1.3µM, Sfp inh 2µM, JMJD2A Tudor 1.4µM
COc1cc(NC(=O)c2cc([N+](=O)[O-])ccc2NC(=O)CNC2CCCCC2)cc(OC)c1	BAZ2B inh inconclusive
Cc1ccc(C(=O)c2cn(Cc3ccccc3F)c3cc4c(cc3c2=O)OCO4)cc1	none (no result: Sfp inh)
Fc1ccc(Nc2nc(-c3cccnc3)nc3ccccc23)cc1	none (no result: BAZ2B inh, HP1b binding inh, G9a inh, JMJD2A Tudor)
CCN(CC)c1ccc(C(=O)NNC(=O)CCNC(=O)c2ccccc2)cc1	none (no result: Sfp inh)
Fc1ccccc1-n1cc(-c2ccccc2)[nH]c1=S	BAZ2B inh inconclusive, G9a inh 3.55µM, JMJD2A Tudor inconclusive
N=c1c(C(=O)NCc2ccco2)cc2c(=O)n3ccccc3nc2n1Cc1ccc(Cl)cc1	G9a inh inconclusive, Sfp inh 50µM
O=C(O)[C@@H](c1ccccc1)N1Cc2ccccc2C1=O	BAZ2B inh 20µM, G9a inh 39.8µM, Sfp inh 28.2µM, JMJD2A Tudor 25.1µM
CCN(Cc1ccc(OC)c(F)c1)C(=O)/C=C/c1ccc(S(=O)(=O)N2CCOCC2)cc1	none (no result: Sfp inh)
O=C(O)CCCC(=O)Nc1ccccc1SCCS(=O)(=O)c1ccc(Cl)cc1	Sfp inh 56µM
O=C(N/N=C/c1c(O)ccc2ccccc12)c1cccnc1	JMJD2A Tudor 50.1µM
O=C(O)c1ccc(N/N=C/C2=Cc3ccccc3OC2)cc1	G9a inh 50.1µM
Cc1ccc(NS(=O)(=O)c2ccc(CCC(=O)NC3CC3)cc2)cc1	none
Cc1cc(Cl)cc(Br)c1OCCCNCC(C)O (configuration not stated)	none
CCOC(=O)C1=C(c2ccccc2)N=c2s/c(=C\c3cccc(O)c3)c(=O)n2C1c1cccs1 (configuration not stated)	BAZ2B inh inconclusive, G9a inh inconclusive, JMJD2A Tudor inconclusive
O=S(c1ccccc1O)S(=O)c1ccccc1O (configuration not stated)	HP1b binding inh 3.5µM, JMJD2A Tudor 0.79µM (no result: BAZ2B inh, G9a inh, Sfp inh)
Cc1ccc(S(=O)(=O)N[C@H]2COC(=O)C/C=C\[C@H](C)[C@@H](NS(=O)(=O)c3ccc(C)cc3)COC(=O)C/C=C\[C@@H]2C)cc1	none (no result: BAZ2B inh, HP1b binding inh, G9a inh, JMJD2A Tudor)
Cc1ccc(-c2c[n+](CC(=O)Nc3nc(-c4ccccc4)cs3)c3n2CCC3)cc1	G9a inh inconclusive
COc1cc(CO)cc(Br)c1OCC(=O)O	G9a inh 50µM, JMJD2A Tudor inconclusive
CN1CCN(C(=O)c2cnn(-c3ccccc3)c2NC(=O)c2ccc(Br)cc2)CC1	none (no result: BAZ2B inh, G9a inh, Sfp inh)
O=C(COC(=O)c1cc(S(=O)(=O)N2CCOCC2)c(Cl)cc1Cl)NC1CC1	G9a inh 0.63µM (no result: Sfp inh)
O=c1/c(=C\c2ccc(O)cc2)sc2n1C(c1ccccc1)C(c1ccccc1)=NN=2 (configuration not stated)	G9a inh 44.7µM, Sfp inh 50.1µM
CCOc1ncccc1C(=O)OCc1ccc(C(=O)OC)cc1	G9a inh inconclusive
Cc1ccc(C(C)C)c(OCC(=O)Nc2ccc(N3CCN(S(C)(=O)=O)CC3)cc2)c1	G9a inh 10µM
COc1ccc(CN(Cc2cccnc2)S(=O)(=O)c2ccc(-n3cnnn3)c(OC)c2)cc1	none
O=C1C(=O)N(CCOCCO)C(c2ccccn2)/C1=C(\O)c1ccccc1 (configuration not stated)	BAZ2B inh inconclusive, G9a inh 18µM, JMJD2A Tudor inconclusive
CCCCN(C(=O)C1CCCO1)c1c(N)n(CCC)c(=O)[nH]c1=O (configuration not stated)	none (no result: BAZ2B inh, G9a inh, Sfp inh)
C=CCn1c(SCc2ccccc2)nnc1-c1cccnc1	none
Cn1c(-c2ccc(S(=O)(=O)N3CCCC3)cc2)csc1=Nc1ccc(Cl)c(Cl)c1	HP1b binding inh inconclusive, G9a inh inconclusive, JMJD2A Tudor 50.1µM (no result: Sfp inh)
COc1ccc(S(=O)(=O)N2CCN3CCCC3C2)cc1 (configuration not stated)	none
C(=N\NCc1ccccc1)/c1ccc2nccnc2c1	G9a inh 50µM
Cc1nn2c(C)c(C(=O)NCc3cccc(Br)c3)cnc2c1-c1ccccc1	none (no result: Sfp inh)
CCCCCCN1C(=O)C(O)=C(C(C)=O)C1c1ccccc1[N+](=O)[O-] (configuration not stated)	BAZ2B inh inconclusive, G9a inh 50µM, Sfp inh inconclusive
Cc1cccc(NC(=S)NNC(=O)c2cccc([N+](=O)[O-])c2)c1	BAZ2B inh inconclusive, G9a inh 20µM
COC(=O)c1ccc2[nH]c([C@H](C)O)c([C@H](C)O)c2c1	G9a inh 44.7µM
CN(C)S(=O)(=O)c1ccc(NC(=O)COC(=O)c2ccccn2)cc1	BAZ2B inh inconclusive, G9a inh 50µM, JMJD2A Tudor inconclusive
